Source: PubChem BioAssay
TEAD-YAP inh – TEAD-YAP interaction inhibition; HEK-TIYL cells, TEAD-Gal4/YAP UAS-luciferase luminescence; inhibition, % at 9.12 µM; 1.4% of 640,000 active; in the data active = inhibition above about 32%;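 also: 0% = median of test compound wells and 100% = reference inhibitor wells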
GPR151 ag – human GPR151 activation; Q8TDV0; PathHunter beta-arrestin GPR151 cells, luminescence; activation, % at 11.2 µM; 1% of 650,000 active; in the data active = activation above about 4.9%;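 also: 0% = median of compound wells and 100% = cells with positive control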
Target sequence (Q8TDV0 whole entry, looked up): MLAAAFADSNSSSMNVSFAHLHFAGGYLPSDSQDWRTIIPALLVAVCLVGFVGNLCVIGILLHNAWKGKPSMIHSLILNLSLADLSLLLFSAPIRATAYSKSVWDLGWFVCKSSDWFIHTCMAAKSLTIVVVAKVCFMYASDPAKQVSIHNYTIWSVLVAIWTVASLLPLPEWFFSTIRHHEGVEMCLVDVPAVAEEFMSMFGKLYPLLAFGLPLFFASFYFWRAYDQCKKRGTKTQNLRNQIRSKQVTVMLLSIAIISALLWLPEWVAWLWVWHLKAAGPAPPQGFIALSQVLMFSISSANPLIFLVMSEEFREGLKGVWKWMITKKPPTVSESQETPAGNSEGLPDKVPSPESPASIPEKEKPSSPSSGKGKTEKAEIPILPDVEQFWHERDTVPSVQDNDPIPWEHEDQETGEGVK
MITF inh – inhibitors of human MITF. AlphaScreen MITF homodimerization, bead proximity signal. 0.91% of 650,000 active. inhibition, % at 2.6 µM. AID 1259374; in the data active = inhibition above about 50%;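 also: 0% = vehicle wells with protein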
FBW7 act – human FBW7 E3 ligase activation, primary screen; Q969H0; AlphaScreen FBW7–phospho-cyclin E peptide binding, activator screen; normalized activity (activation), % at 26.1 µM; 0.13% of 650,000 active; AID 1259310; in the data active = normalized activity above about 1.9%;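 also: purified mutant Fbw7 with reduced substrate affinity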
GPR151 confirm – confirmation of human GPR151 activators | 6,700 tested, under 10 active | GPR151 PathHunter beta-arrestin cells, luminescence, 90 min; % of EA-reagent control over plate median | shares compounds with GPR151 ag | activation, % at 11.2 µM;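 active = mean percent activation across replicates above the confirmation screen cutoff of 4.91%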
GPR119 ag – activates human GPR119 in a GPR151 counter-screen; shares compounds with GPR151 ag; GPR119 PathHunter beta-arrestin cells, luminescence, 90 min; 0 = compound-well median, 100 = enzyme-acceptor control; activation, % at 11.2 µM; 0.3% of 6,700 active; AID 1508611;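 active = mean percent activation in the counterscreen above 29.09%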;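 also: counterscreen on off-target GPR119 to flag nonselective hits from the GPR151 activator screen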
* marks the source's active call; other numbers are inactive results. Rows were chosen to be rich in hits. Some 3.5% of all compounds tested hit in one or more screens of this group.

For COc1ccc(-c2nc(CNS(=O)(=O)c3ccc(OC)c(OC)c3)cs2)cc1 the results were TEAD-YAP inh -3, GPR151 ag 0, MITF inh -2 and FBW7 act 0.
For c1ccc2c(N3CCCCCC3)nc(CN3CCCC3c3nccs3)nc2c1 (configuration not stated) the results were TEAD-YAP inh -2, GPR151 ag 5.0*, MITF inh -1, FBW7 act 0, GPR151 confirm 0 and GPR119 ag -4.
For O=C(CSc1nnc(Nc2ccccc2F)s1)NC12CC3CC(CC(C3)C1)C2 the results were TEAD-YAP inh -10, GPR151 ag 2, MITF inh -1 and FBW7 act 0.
For O=C(c1ccco1)N1CCC(O)(c2ccccn2)CC1 the results were TEAD-YAP inh -7, GPR151 ag 2, MITF inh 6 and FBW7 act 0.
CC(C)CCOc1ccc(-c2nn(-c3ccccc3)cc2/C=c2\sc3nc(-c4cccs4)nn3c2=O)cc1 was read as TEAD-YAP inh -3, GPR151 ag 7.0*, MITF inh 28, FBW7 act 0, GPR151 confirm -1 and GPR119 ag 14.
O=C(COC(=O)c1ccc([N+](=O)[O-])s1)Nc1cccc(I)c1 was read as TEAD-YAP inh 7, GPR151 ag 2, MITF inh -7 and FBW7 act 0.
Screening Cc1cccc(/C=N\NC(=O)C2COc3cc4ccccc4cc3O2)c1O (configuration not stated) returned TEAD-YAP inh -7, GPR151 ag 0, MITF inh -32 and FBW7 act 0.
c1ccc(CN2CCC(N3CCN(C4CCN(Cc5ccccc5)CC4)CC3)CC2)cc1 was read as TEAD-YAP inh 16, GPR151 ag 0, MITF inh 21 and FBW7 act 0.
Screening COC(=O)COc1ccc(S(=O)(=O)Nc2ccc(S(N)(=O)=O)cc2)cc1C returned TEAD-YAP inh -6, GPR151 ag 5.9*, MITF inh 3, FBW7 act 0, GPR151 confirm 1 and GPR119 ag -1.
CCCc1cc(=O)[nH]c(SCC(=O)Nc2cc3c(cc2C(C)=O)OCO3)n1 was read as TEAD-YAP inh -4, GPR151 ag 6.3*, MITF inh -7, FBW7 act 0, GPR151 confirm 0 and GPR119 ag -4.
For Cc1cccnc1NC(=O)C(NS(=O)(=O)c1cccc2nsnc12)C(C)C (configuration not stated) the results were TEAD-YAP inh -10, GPR151 ag -1, MITF inh -18 and FBW7 act 0.
For COc1cc(C(=O)N2CCCC2C(=O)O)cc(OC)c1OC (configuration not stated) the results were TEAD-YAP inh 3, GPR151 ag 5.0*, MITF inh 22, FBW7 act -1, GPR151 confirm 0 and GPR119 ag 8.
`CCOc1ccc(-n2c(=S)sc3c2nc(SCC(=O)NCc2ccccc2)n2c4ccccc4nc32)cc1` gave TEAD-YAP inh 4, GPR151 ag 0, MITF inh -1 and FBW7 act 0.
Screening CC(C)(C)c1ccc(OCCN2C(=O)C(=O)c3ccccc32)cc1 returned TEAD-YAP inh 11, GPR151 ag 5.4*, MITF inh 20, FBW7 act 0, GPR151 confirm 0 and GPR119 ag 10.
O=C(Nc1ccccc1)NC1c2ccccc2Oc2ccccc21 was read as TEAD-YAP inh -14, GPR151 ag 6.6*, MITF inh 2, FBW7 act 0, GPR151 confirm 0 and GPR119 ag -2.
For c1cc(Nc2ccc3nc[nH]c3c2)cc(Nc2ccc(N3CCOCC3)cc2)n1 the results were TEAD-YAP inh 1, GPR151 ag 1, MITF inh 24 and FBW7 act 0.
Screening COc1ccc(N2CCN(Cc3ccc([N+](=O)[O-])s3)CC2)cc1 returned TEAD-YAP inh 4, GPR151 ag 5.1*, MITF inh 56*, FBW7 act 0, GPR151 confirm 0 and GPR119 ag 9.
CCNc1nc(NCCCN2CCCC2=O)c2ncn(C(C)C)c2n1 was read as TEAD-YAP inh 8, GPR151 ag 5.4*, MITF inh 4, FBW7 act 0, GPR151 confirm 0 and GPR119 ag -8.
COc1cccc(C(=O)NNC(=O)C(=O)NC(C)C)c1 was read as TEAD-YAP inh 0, GPR151 ag 0, MITF inh 10 and FBW7 act 0.
CC1Cc2ccccc2N1S(=O)(=O)c1nnc(NC(=O)c2ccccc2)s1 (configuration not stated) was read as TEAD-YAP inh 6, GPR151 ag 0, MITF inh 4 and FBW7 act 0.
For COC(=O)Cc1c(C)c2ccc(OC(=O)c3ccco3)cc2oc1=O the results were TEAD-YAP inh -7, GPR151 ag 9.0*, MITF inh 8, FBW7 act 0, GPR151 confirm 1 and GPR119 ag -3.
CCCNC(=O)CCCOc1ccc(Cl)cc1Cl was read as TEAD-YAP inh -4, GPR151 ag 13*, MITF inh 12, FBW7 act 0, GPR151 confirm -1 and GPR119 ag 3.
Screening COc1ccc(CCNc2cc(C)nc(Nc3ccc4ncccc4c3)n2)cc1 returned TEAD-YAP inh 47*, GPR151 ag 7.0*, MITF inh 7, FBW7 act 0, GPR151 confirm 1 and GPR119 ag 20.
Screening Cc1ccc(S(=O)(=O)N(C)CC(=O)NCc2ccc(F)cc2)cc1 returned TEAD-YAP inh 9, GPR151 ag 0, MITF inh 17 and FBW7 act 0.
For O=C(/C=C/c1ccco1)NC(=S)Nc1ccccc1 the results were TEAD-YAP inh -12, GPR151 ag 1, MITF inh 4 and FBW7 act 0.
For CCOC(=O)c1ccccc1NC(=O)C(C)N(c1ccc(C)cc1)S(C)(=O)=O (configuration not stated) the results were TEAD-YAP inh 2, GPR151 ag 5.9*, MITF inh 7, FBW7 act 0, GPR151 confirm 0 and GPR119 ag 1.
Screening CC1CCN(S(=O)(=O)c2ccc3c(c2)CCN3C(=O)CCCC(=O)O)CC1 returned TEAD-YAP inh 6, GPR151 ag -2, MITF inh 11 and FBW7 act 1.
For CCN(CC)C(=O)C1CCCN(c2nc(NCc3cccnc3)c3ncn(-c4ccsc4)c3n2)C1 (configuration not stated) the results were TEAD-YAP inh 37*, GPR151 ag 6.6*, MITF inh -4, FBW7 act 0, GPR151 confirm 1 and GPR119 ag -1.
